Experimental data taken from PubChem BioAssay (Tox21).
“And” between values parts separate entries of the source, which are not always exact repeats. Equal entries are not always repeated. Inconclusive results are not listed. Some compounds were tested as several samples or in several runs, with calls that do not always agree. The source made the active and inactive calls. Unless noted, the call rests on the fitted dose curve; in most records, active means well fitted curve in the direction sought with a large enough effect in the repeat runs; inconclusive means weak or mixed curves; inactive means no such curve, though single readings can be large; an effect the other way counts as inactive or inconclusive.

Experiments:
[1] = qHTS assay to identify small molecule antagonists of the glucocorticoid receptor (GR) signaling pathway - cell viability counter screen (AID 720693); further: nearly all actives have a fitted effect of over 55% in size; further: potency means the concentration at half of the fitted maximal effect
[2] = qHTS assay for identifying genotoxic compounds that show differential cytotoxicity against isogenic chicken DT40 cell lines with known DNA damage response pathways - wild type cell line (AID 743012); further: nearly all actives have a fitted effect of over 60% in size; further: potency means the concentration at half of the fitted maximal effect
In short: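 Viability by ATP luminescence (CellTiter-Glo, 30 min RT) after 40 h compound treatment at 37 C/5% CO2, using 300 parental DNA repair-proficient DT40 cells per well.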

[3] = qHTS assay for identifying genotoxic compounds that show differential cytotoxicity against isogenic chicken DT40 cell lines with known DNA damage response pathways - Rev3 mutant cell line (AID 743014); further: nearly all actives have a fitted effect of over 55% in size; further: potency means the concentration at half of the fitted maximal effect
[4] = qHTS assay for identifying genotoxic compounds that show differential cytotoxicity against isogenic chicken DT40 cell lines with known DNA damage response pathways - Rad54/Ku70 mutant cell line (AID 743015); further: nearly all actives have a fitted effect of over 60% in size; further: potency means the concentration at half of the fitted maximal effect
[5] = qHTS assay to identify small molecule antagonists of the androgen receptor (AR) signaling pathway - cell viability counter screen (AID 743033; further: nearly all actives have a fitted effect of over 45% in size; further: potency means the concentration at half of the fitted maximal effect)
[6] = qHTS assay to identify small molecule antagonists of the androgen receptor (AR) signaling pathway using the MDA cell line - cell viability counter screen (AID 743041; further: nearly all actives have a fitted effect of over 45% in size; further: potency means the concentration at half of the fitted maximal effect)
In short: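 Using the breast carcinoma line MDA-kb2 AR-luc, test chemicals were co-incubated with R1881 for 16 h; CellTiter-Fluor reagent, added at 15.5 h, provided a fluorescence measure of live cells.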

[7] = target: Androgen receptor (Homo sapiens) (UniProt P10275); assay: qHTS assay to identify small molecule antagonists of the androgen receptor (AR) signaling pathway (AID 743035; active means well fitted inhibition curve with a large enough effect in the signal ratio in the repeat runs, not every such curve was filed as active; the % refers to the signal ratio; further: potency means the concentration at half of the fitted maximal effect)
Chain of Androgen receptor (Homo sapiens) (P10275 whole entry, looked up): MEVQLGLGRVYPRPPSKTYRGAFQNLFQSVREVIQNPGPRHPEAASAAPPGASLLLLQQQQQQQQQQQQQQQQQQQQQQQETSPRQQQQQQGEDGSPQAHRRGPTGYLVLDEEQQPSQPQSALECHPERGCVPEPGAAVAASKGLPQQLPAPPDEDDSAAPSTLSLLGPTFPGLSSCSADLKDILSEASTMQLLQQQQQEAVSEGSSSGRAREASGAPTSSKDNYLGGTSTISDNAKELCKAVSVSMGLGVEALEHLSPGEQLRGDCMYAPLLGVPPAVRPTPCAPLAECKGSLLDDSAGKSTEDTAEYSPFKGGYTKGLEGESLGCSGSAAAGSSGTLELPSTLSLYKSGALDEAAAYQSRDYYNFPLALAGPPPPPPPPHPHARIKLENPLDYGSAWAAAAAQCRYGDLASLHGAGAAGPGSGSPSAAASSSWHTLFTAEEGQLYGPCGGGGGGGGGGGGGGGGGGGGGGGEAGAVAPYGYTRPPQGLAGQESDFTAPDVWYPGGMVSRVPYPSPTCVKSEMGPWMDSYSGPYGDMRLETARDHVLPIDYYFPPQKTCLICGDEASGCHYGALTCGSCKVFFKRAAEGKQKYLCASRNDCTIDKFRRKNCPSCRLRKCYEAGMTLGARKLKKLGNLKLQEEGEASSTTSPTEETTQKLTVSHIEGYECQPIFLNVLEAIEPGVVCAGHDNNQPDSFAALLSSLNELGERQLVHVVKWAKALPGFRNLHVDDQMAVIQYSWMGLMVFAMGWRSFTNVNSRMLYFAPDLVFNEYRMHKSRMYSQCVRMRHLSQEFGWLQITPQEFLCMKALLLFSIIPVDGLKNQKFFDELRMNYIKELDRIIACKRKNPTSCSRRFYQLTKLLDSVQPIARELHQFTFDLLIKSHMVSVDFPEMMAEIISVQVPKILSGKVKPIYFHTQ
In short: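 Antagonist mode: AR-bla HEK293 cells co-treated with test compounds and agonist R1881 for 16 h at 37C, 5% CO2. Beta-lactamase activity read as FRET fluorescence after 2 h room-temperature substrate loading.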

[8] = target: Androgen receptor (Homo sapiens) (UniProt P10275); assay: qHTS assay to identify small molecule agonists of the androgen receptor (AR) signaling pathway (AID 743036; active means well fitted activation curve with a large enough effect in the signal ratio in the repeat runs, with a control signal flat, not every such curve was filed as active; the % refers to the signal ratio)
In short: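 Fluorescence from a beta-lactamase FRET substrate served as read-out in AR-UAS-bla GripTite HEK293 cells. Cells were treated with DMSO-dissolved compounds for 16 h at 37C, then with LiveBLAzer B/G substrate for 2 h at room temperature.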

[9] = target: Androgen receptor (Homo sapiens) (UniProt P10275); assay: qHTS assay to identify small molecule agonists of the androgen receptor (AR) signaling pathway using the MDA cell line (AID 743040; further: nearly all actives have a fitted effect of over 20% in size)
In short: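 Stable MMTV-luciferase reporter in MDA-kb2 cells; note the promoter carries GR as well as AR response elements. 16 h compound treatment, 37C, 0% CO2; ONE-Glo luminescence endpoint.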
On the % scale 0 is the no-effect control and ±100 the full control effect.

FC(F)C(F)(F)OCC(Cn1cncn1)c1ccc(Cl)cc1Cl (stereo not given)
inactive: Potency [1]
active: Potency [2] 3.05 µM | Potency [3] 4.83 µM | Potency [4] 7.65 µM | Potency [5] 54.6 µM

[Cl-].[Cl-].[Sn+2]
inactive: Potency [1] | Potency [2] | Potency [3] | Potency [4] | Potency [5] | Potency [6]

CCOP(=O)(OCC)Oc1cc(C)nc(C(C)C)n1
inactive: Potency [1] | Potency [2] | Potency [3] | Potency [4] | Potency [5] | Potency [6]

O=NN(CCO)CCO
inactive: Potency [1] | Potency [2] | Potency [3] | Potency [4] | Potency [5] | Potency [7] | outcome [8] | outcome [9] | Potency [6]

CCC(OC(C)=O)C(CC(C)NC)(c1ccccc1)c1ccccc1 (stereo not given)
inactive: Potency [1] | Potency [5] | outcome [9]
active: Potency [2] 7.76 µM | Potency [3] 15.5 µM | Potency [4] 15.5 µM | Potency [7] 49.4 µM | Potency [6] 27.5 µM

CC(C)Br
inactive: Potency [1] | Potency [2] | Potency [3] | Potency [4] | Potency [5] | Potency [6]

COc1c2c(cc3c1OCO3)CCN(C)C2
inactive: Potency [1] | Potency [2] | Potency [3] | Potency [4] | Potency [5] | Potency [6]

CCCCN(CCCC)C(=S)[S-].CCCCN(CCCC)C(=S)[S-].[Ni+2]
inactive: Potency [1] | Potency [2] | Potency [3] | Potency [4] | Potency [5] | Potency [6]

O.O.O.O.O.O.O.O=S(=O)([O-])[O-].[Co+2]
inactive: Potency [1] | Potency [2] | Potency [3] | Potency [4] | Potency [5] | Potency [6]

Clc1cc(Cl)c(-c2cc(Cl)c(Cl)cc2Cl)cc1Cl
inactive: Potency [1] | Potency [2] | Potency [3] | Potency [4] | Potency [5] | Potency [6]

CC1=C2C[C@H]3[C@@H](CC=C4C[C@@H](O)CC[C@@]43C)[C@@H]2CC[C@]12O[C@@H]1C[C@H](C)CN[C@H]1[C@H]2C
inactive: Potency [1] | outcome [8] | outcome [9] | Potency [6]
active: Potency [2] 29.8 µM | Potency [3] 8.41 µM | Potency [4] 29.8 µM

COC(=O)c1ccccc1S(=O)(=O)NC(=O)Nc1nc(C)nc(OC)n1
inactive: Potency [1] | Potency [2] | Potency [3] | Potency [4] | Potency [5] | Potency [6]

CCc1cccc(C)c1N(C(=O)CCl)[C@@H](C)COC
active: Potency [2] 13.7 µM | Potency [3] 19.3 µM | Potency [4] 30.6 µM
inactive: Potency [1] | Potency [6]

O=[N+]([O-])c1ccc(Cl)c(Cl)c1Cl
inactive: Potency [1] | Potency [2] | Potency [3] | Potency [4] | Potency [5] | Potency [6]

CC(=O)[O-].CC(=O)[O-].CC(=O)[O-].[Sb+3]
inactive: viability change, negative = cytotoxic [1] -0.477% [at 7.04 µM] | activity change, negative = cytotoxicity [2] -1.26% [at 8.52 µM] | activity, negative = cytotoxicity [3] 0.291% [at 8.53 µM] | activity change, negative = cytotoxicity [4] -0.679% [at 8.55 µM] | activity change, negative = cytotoxicity [5] -2.21% [at 7.04 µM] | viability change, negative = cytotoxic [6] -11.1% [at 8.47 µM]

Brc1cccc(-c2ccccc2)c1
inactive: Potency [1] | Potency [2] | Potency [3] | Potency [4] | Potency [5] | Potency [6]

NC(=O)C(Cl)Cl
inactive: Potency [1] | Potency [2] | Potency [3] | Potency [4] | Potency [5] | Potency [6]

CC(Cc1ccc(O)cc1)NCC(O)c1cc(O)cc(O)c1 (stereo not given)
inactive: Potency [1] | Potency [2] | Potency [3] | Potency [4] | Potency [5] | Potency [6]

CC(C)NCC(O)c1ccccc1Cl (stereo not given)
inactive: Potency [1] | Potency [2] | Potency [3] | Potency [4] | Potency [7] | outcome [8] | outcome [9] | Potency [6]

CC[C@H](C)[C@H]1O[C@]2(C=C[C@@H]1C)C[C@@H]1C[C@@H](C/C=C(\C)[C@@H](O[C@H]3C[C@H](OC)[C@@H](O[C@H]4C[C@H](OC)[C@@H](NC)[C@H](C)O4)[C@H](C)O3)[C@@H](C)/C=C/C=C3\CO[C@@H]4[C@H](O)C(C)=C[C@@H](C(=O)O1)[C@]34O)O2
active: Potency [1] 12.3 µM | Potency [2] 0.686 µM | Potency [3] 0.686 µM | Potency [4] 0.864 µM | Potency [5] 2.19 µM | Potency [6] 21.7 µM

C#CC1(O)CCCCC1
inactive: Potency [1] | Potency [2] | Potency [3] | Potency [4] | Potency [5] | Potency [6]

C[C@]12C/C(=C/O)C(=O)C[C@@H]1CC[C@@H]1[C@@H]2CC[C@@]2(C)[C@H]1CC[C@]2(C)O
active: Potency [1] 49.4 µM | Potency [2] 29.8 µM | Potency [3] 49 µM | Potency [4] 13.3 µM and 15.5 µM
inactive: Potency [6]
inactive and 44.1 µM (active): Potency [5]

O=[N+]([O-])c1ccc(CCl)cc1
inactive: Potency [1] | Potency [2] | Potency [3] | Potency [4] | Potency [5] | Potency [6]

[Cl-].[Cl-].[Cl-].[Yb+3]
inactive: Potency [1] | Potency [2] | Potency [3] | Potency [4] | Potency [5] | Potency [6]

CCOC(=O)Cc1ccccc1
inactive: Potency [1] | Potency [2] | Potency [3] | Potency [4] | Potency [7] | outcome [8] | outcome [9] | Potency [6]

CCCCc1ccccc1
inactive: Potency [1] | Potency [2] | Potency [3] | Potency [4] | Potency [5] | Potency [6]

C=C(C)C(=O)[O][Sn]([CH2]CCC)([CH2]CCC)[CH2]CCC
active: Potency [1] 0.776 µM | Potency [2] 0.486 µM | Potency [3] 0.686 µM | Potency [4] 0.545 µM | Potency [5] 0.776 µM | Potency [6] 1.93 µM
